# High-throughput results deposited in PubChem by The Scripps Research Institute Molecular Screening Center.
# FBW7 act: human FBW7 E3 ligase activation, primary screen. AlphaScreen FBW7–phospho-cyclin E peptide binding, activator screen. Q969H0. actives 0.13% (n = 650,000). normalized activity (activation), % at 26.1 µM. AID 1259310; in the data active = normalized activity above about 1.9%;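 also: purified mutant Fbw7 with reduced substrate affinity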
# Target sequence (Q969H0 whole entry, looked up): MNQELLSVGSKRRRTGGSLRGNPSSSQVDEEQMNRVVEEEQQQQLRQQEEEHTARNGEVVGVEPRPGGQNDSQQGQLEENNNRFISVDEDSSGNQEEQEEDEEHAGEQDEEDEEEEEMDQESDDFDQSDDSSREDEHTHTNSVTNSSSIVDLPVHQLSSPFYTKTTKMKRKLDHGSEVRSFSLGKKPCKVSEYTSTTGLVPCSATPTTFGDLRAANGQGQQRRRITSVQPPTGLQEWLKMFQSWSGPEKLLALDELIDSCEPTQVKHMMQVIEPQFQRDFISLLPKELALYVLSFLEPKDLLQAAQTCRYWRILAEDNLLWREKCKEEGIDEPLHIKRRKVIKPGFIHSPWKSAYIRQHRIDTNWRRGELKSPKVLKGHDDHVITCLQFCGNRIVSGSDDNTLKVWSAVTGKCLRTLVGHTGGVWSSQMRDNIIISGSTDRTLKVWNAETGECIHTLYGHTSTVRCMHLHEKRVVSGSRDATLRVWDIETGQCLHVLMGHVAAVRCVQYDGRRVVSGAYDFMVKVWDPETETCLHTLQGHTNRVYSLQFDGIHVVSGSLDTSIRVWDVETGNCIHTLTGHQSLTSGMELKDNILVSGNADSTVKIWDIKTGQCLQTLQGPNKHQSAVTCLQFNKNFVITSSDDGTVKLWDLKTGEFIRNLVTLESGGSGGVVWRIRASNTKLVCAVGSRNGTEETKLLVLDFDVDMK
# MITF primary: human MITF inhibition, primary screen; inhibition, % at 2.6 µM; actives 0.91% (n = 650,000); AID 1259374; O75030; AlphaScreen MITF homodimerization, bead proximity signal; in the data active = inhibition above about 50%;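 also: 0% = vehicle wells with protein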
# GPR151 activ: human GPR151 activation. Q8TDV0. PathHunter beta-arrestin GPR151 cells, luminescence. activation, % at 11.2 µM. actives 1% (n = 650,000); in the data active = activation above about 4.9%;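 also: 0% = median of compound wells and 100% = cells with positive control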
# TEAD-YAP block: TEAD-YAP interaction inhibition. HEK-TIYL cells, TEAD-Gal4/YAP UAS-luciferase luminescence. inhibition, % at 9.12 µM. actives 1.4% (n = 640,000); in the data active = inhibition above about 32%;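 also: 0% = median of test compound wells and 100% = reference inhibitor wells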
# An asterisk follows results filed as active. Only some compounds are listed: those with a hit (about 3.5% of all), similar ones and a draw of the others.
SMILES,FBW7 act,MITF primary,GPR151 activ,TEAD-YAP block
COc1ccc(Cl)cc1N1C(=O)CSC1c1ccccc1Br (configuration not stated),0.0,-6.6,-1.0,-0.3
Cc1ccc(C(=O)CN(C(=O)CCl)c2ccccc2)cc1,0.1,1.3,-1.1,36.4*
O=C(CSc1nc2[nH]ncc2c(=O)[nH]1)NC1CCCCC1,0.1,4.9,-1.0,-12.2
Cc1ccc(C)c(Nc2nc(NCc3ccco3)nc3nccnc23)c1,0.3,0.2,-2.0,-0.9
Cc1nc2ncccn2c1-c1csc(Nc2ccc(N(C)C)cc2)n1,-0.1,25.8,-1.7,51.5*
CC1(C)CC(=O)C([N+](=O)[O-])=C(NCc2ccccc2)C1,0.2,1.2,-0.2,2.0
c1cc(CN2CCOc3ccc(CN4CCc5sccc5C4)cc3C2)ccn1,0.4,14.7,-0.1,11.1
Cn1cc(CN2CCN3C(=O)[C@H](CO)NC(=O)[C@H]3C2)c(-c2ccccc2)n1,-0.1,-7.3,-0.6,7.5
CC(Nc1cc(N2CCN(C(=O)c3ccc(C(C)(C)C)cc3)CC2)ccc1[N+](=O)[O-])c1ccccc1 (configuration not stated),0.4,4.2,-0.2,-7.4
CCN(CC)CCOC(=O)c1c(C)nc2n(C)c3ccccc3n12,0.9,8.4,0.4,14.8
Cn1ccnc1SCCNC1CCN(c2ccc(NC(=O)c3cnccn3)cc2)CC1,0.0,-0.3,2.7,-14.3
O=C1COc2cc(S(=O)(=O)Nc3cc(C(F)(F)F)cc(C(F)(F)F)c3)ccc2N1,7.8*,-13.0,0.5,4.6
CC1=C(C(=O)OC(C)C)C(c2ccsc2)C2=C(CC(c3cccs3)CC2=O)N1 (configuration not stated),0.0,-10.7,-1.2,67.0*
Cc1ccc(C(=O)n2c(N)nc3ccccc32)cc1,-0.3,-4.7,-8.1,90.7*
COc1ccc(-n2ncc3c(N4CCCCCC4)ncnc32)cc1,0.1,-6.7,-5.0,96.8*
CC(=O)NC(c1ccc2c(c1)OCO2)c1cc([N+](=O)[O-])c2cccnc2c1O (configuration not stated),-0.6,67.9*,-0.4,-3.1
Cc1ccc(N2C(=O)c3cccc(N)c3C2=O)c(C)c1,0.0,-7.4,0.7,33.2*
O=c1/c(=C/c2ccc(O)c(Cl)c2)sc2nc3ccccc3n12,0.1,-12.3,-0.6,52.6*
CC(C)n1cnc2c(NCCc3ccc(O)cc3)nc(-c3ccc(C(N)=O)cc3)nc21,0.1,14.9,-0.9,51.8*
Cc1ccc(NC(=O)c2cnn3ccccc23)cc1C,-0.1,-5.3,-3.3,65.5*
Cc1ccc2nc(-c3ccc(NC(=O)/C=C/c4ccccc4)cc3)sc2c1,0.0,3.9,-0.4,-21.7
CC(=O)c1cc2c(cc1NS(=O)(=O)c1ccc(C(C)(C)C)cc1)OCO2,-0.1,3.5,0.3,-4.0
CC(C)(C)NS(=O)(=O)c1ccc(F)cc1,0.0,-4.8,0.6,-2.5
CCCc1cc(=O)[nH]c(-n2nc(C)cc2NC(=O)c2cccc(Cl)c2)n1,2.4*,-1.1,1.4,5.6
CC(=O)Nc1nc(-c2ccc3c(c2)CCN3C(=O)C2CCCCC2)c(C)s1,0.0,20.3,0.9,77.7*
SMILES,FBW7 act,MITF primary,GPR151 activ,TEAD-YAP block
CC1=CC2=NC(=O)/C(=C\c3ccc(-c4ccccc4Cl)o3)C(=N)N2O1,0.1,7.7,0.6,2.7
CCCC(=O)N1CCC(O)(c2cccc(F)c2)CC1,0.3,19.4,-1.3,5.4
Cc1cccc(C(=O)N(C)c2ccccc2)c1,0.0,1.3,-0.6,12.3
Cc1nc2ncccn2c1-c1csc(Nc2ccccc2)n1,0.4,7.9,-0.1,-3.9
O=C1C(C=NCc2ccncc2)=C(O)c2ccccc21,-0.1,3.4,-1.2,22.2
COc1cc(NC(=O)c2ccc3nc(-c4c(C)nn(C)c4C)sc3c2)cc(OC)c1OC,0.1,3.0,-1.4,35.0*
COc1ccc(OC)c(CN2CCN(S(=O)(=O)c3ccccc3[N+](=O)[O-])CC2)c1,0.0,36.8,-0.2,-13.4
Nc1ccc(OCc2ccccc2Cl)cc1,0.2,23.9,-1.3,72.4*
CCCN1C(=O)/C(=C/c2ccco2)SC1=S,0.0,22.0,-1.2,-6.9
COc1ccc(N=CC2=C(O)c3ccccc3C2=O)cc1,0.0,14.6,-3.5,42.7*
COc1ccc(N2C(=NC(C)=O)SC3CS(=O)(=O)CC32)cc1 (configuration not stated),0.7,2.9,-1.0,-4.9
COc1cccc2sc(=NC(=O)c3nc4ccccc4s3)n(C)c12,-0.1,-5.3,-0.2,70.9*
O=C(Cn1ccc(=NCc2ccccc2)cc1)c1ccc(Cl)cc1,-0.1,-1.8,-0.2,22.4
O=C(Nc1ccc(C(F)(F)F)cc1)Nc1ccccc1[N+](=O)[O-],0.0,7.8,1.0,-40.5
S=C(NNc1nc(N2CCCC2)nc(N2CCCC2)n1)NC1CCCCC1,-0.5,-10.8,0.2,39.2*
Cc1ccc(-n2c(O)c(C=Nc3ccc(S(N)(=O)=O)cc3)c3ccccc3c2=O)cc1C,-0.1,0.6,-0.8,80.4*
Cc1ccc(C2OC3(C(=O)c4ccccc4C3=O)C(c3ccccc3)C23C(=O)c2ccccc2C3=O)cc1 (configuration not stated),0.0,0.9,0.5,9.1
C=CCNC(=O)c1c(-c2ccccc2)noc1C,0.2,2.0,1.4,4.1
CNC1=C(N(Cc2ccc(Cl)c(Cl)c2)C(C)=O)C(=O)c2ccccc2C1=O,-0.2,10.0,-1.6,83.4*
Cc1ccc2oc(C(=O)NCCc3ccc(S(N)(=O)=O)cc3)c(C)c2c1,0.8,14.3,-1.5,8.6
O=C(Nn1c(C2CC2)nc2cc(Cl)ccc2c1=O)c1ccccc1,0.1,2.0,0.2,53.2*
COCCCNc1ncnc2c1cnn2-c1ccccc1,-0.1,10.2,-0.6,42.5*
O=C1CC(N2CCN(c3ccc(Cl)cc3)CC2)C(=O)N1c1ccccc1F (configuration not stated),0.1,2.2,-0.5,7.8
CN(C)CCNC(=O)c1cc2c(Cl)nc3ccccc3c2s1,0.3,17.8,-2.4,54.9*
Cc1cc(C)c2c(N)c(C(=O)Nc3nccs3)sc2n1,0.5,0.0,-1.4,70.3*
SMILES,FBW7 act,MITF primary,GPR151 activ,TEAD-YAP block
CCOc1ccc(S(=O)(=O)Nc2cc3c4c(oc3c3ccccc23)CCCC4)cc1,-0.1,-8.8,-0.7,48.8*
Cc1cc(/C=c2\sc3nc4ccccc4n3c2=O)c(C)n1-c1ccc(F)cc1,0.0,-11.7,-1.3,31.9*
CC1CCN(Cc2ccc(-c3nnn(CC(=O)Nc4ccccc4F)n3)cc2)CC1,-0.1,10.5,-0.7,11.7
CNC1=C(N2CCCCC2)C(=O)c2ccccc2C1=O,0.6,13.4,-3.3,94.3*
Cc1cc(C(=O)Nc2ccc3ncsc3c2)n(C)n1,-0.1,0.9,-4.5,-59.0
c1cn(-c2ccc(Nc3nc(Nc4ccc(N5CCOCC5)cc4)c4[nH]cnc4n3)cc2)cn1,-0.1,5.4,1.1,51.4*
COc1cc(/C=C2\SC(=Nc3ccccc3OC)NC2=O)ccc1O,0.5,2.4,-1.9,56.8*
CCN1C(=O)C2C(c3ccccc3O)NC(CCSC)(C(=O)O)C2C1=O (configuration not stated),0.3,10.2,0.1,2.4
